# Bioassay records (PubChem BioAssay)
# Most compounds without a hit are left out; they make up all but 10% or so of the library.
# PNC inhibitor – blocks assembly of the perinucleolar compartment; PC3M PTB-GFP, PNC prevalence imaging, 16 h; active compounds read low; activity change (PNC), negative = inhibition, % at 10 µM; hit rate 3.1% among 140,000;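 active means readout at or below -70, meaning at least 70% loss of cells showing the perinucleolar compartment, a nuclear body marking cancer cells; inconclusive means readout between -30 and a set limit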;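 further: plate controls were DMSO wells for no effect and camptothecin positive control wells for full effect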
#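 Read-out is percentage of cells bearing a perinucleolar compartment, from automated 20x imaging of fixed, Hoechst-stained PC3M PTB-GFP cells. Cells were seeded 4 h, then exposed 16 h to compound (23 nl of library stock) in duplicate plates.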
# ALDH1A1 inh – inhibitors of human aldehyde dehydrogenase 1A1; Purified ALDH1A1, NADH fluorescence, propionaldehyde substrate; Potency, µM (doses to about 75.3 µM), without a hit: at the highest dose activity, negative = inhibition, hits mostly inhibitors; hit rate 7.3% among 220,000; AID 1030;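 further: potency means the concentration at half of the fitted maximal effect; plate controls were no enzyme wells and a reference inhibitor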
# Lamin A splicing – LMNA splicing modulation; Potency, µM (doses to about 46.1 µM), for inactives: at the top dose ratio change, negative = inhibition, hits mostly inhibitors; AID 1487; hit rate 0.01% among 200,000; HeLa LMNA splicing GFP/RFP minigene ratio, 48 h; active means well fitted inhibition curve with a large enough effect in the signal ratio, with a control signal flat, not every such curve was filed as active; inconclusive means small, poorly fitted or top-dose-only effect, or effect the other way, or a change in a side signal; the % refers to the signal ratio; further: potency means the concentration at half of the fitted maximal effect
#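 S3 HeLa stable clones carrying a lamin A-EGFP splicing minigene plus DsRed2 were seeded at 600 cells/well in Opti-MEM with 2% FBS, pin-dosed and incubated 48 h at 37°C. Acumen cytometry (488 nm) gave the GFP/RFP total-intensity ratio.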
# HPGD block – inhibitors of human 15-hydroxyprostaglandin dehydrogenase (HPGD); P15428; purified HPGD, NADH fluorescence kinetic, PGE2 substrate; Potency, µM, for inactives: at the top dose activity change, negative = inhibition, usual class: inhibitors; hit rate 4.3% among 150,000; further: potency means the concentration at half of the fitted maximal effect
# Target sequence (P15428 whole entry, looked up): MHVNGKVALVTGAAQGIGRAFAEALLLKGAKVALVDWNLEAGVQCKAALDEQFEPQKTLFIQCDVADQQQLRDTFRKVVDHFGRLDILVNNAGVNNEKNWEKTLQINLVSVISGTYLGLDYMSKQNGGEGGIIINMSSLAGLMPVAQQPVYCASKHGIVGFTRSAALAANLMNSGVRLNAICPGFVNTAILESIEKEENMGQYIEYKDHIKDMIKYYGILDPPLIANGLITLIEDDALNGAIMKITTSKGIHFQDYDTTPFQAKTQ
#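 20 nM HPGD preincubated 15 min at room temperature with compound in 50 mM Tris-HCl pH 8, 0.01% Tween 20. Started with 1 mM NAD+ and 30 uM prostaglandin E2; NADH fluorescence (360/450 nm) read 5 times over 30-s intervals, last minus first.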
# 12-hLO inh – inhibitors of human 12-lipoxygenase (ALOX12); P18054; purified 12-hLO, xylenol orange hydroperoxide absorbance; Potency, µM (series often up to 57.1 µM), inactives show at the top dose activity change, negative = inhibition, actives largely listed as inhibitors; hit rate 0.12% among 150,000; AID 1452; active means well fitted inhibition curve with a large enough effect; inconclusive means small, poorly fitted or top-dose-only effect; further: potency means the concentration at half of the fitted maximal effect; nearly all actives have a fitted effect of over 55% in size
#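 Purified human 12hLO (150 nM final) was preincubated with compounds for 15 min at room temperature in 25 mM Hepes pH 7.0, 0.01% Triton X-100, then reacted with 40 uM arachidonic acid for 30 min. Hydroperoxide was detected with ferrous iron/xylenol orange.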
# An asterisk follows results filed as active; ? = inconclusive; · = no result shown; [ ] = another dose, or the depositor's remark. Unless noted, the call rests on the fitted dose curve; in most records, active means well fitted inhibition curve with a large enough effect (not every such curve was filed as active); inconclusive means small, poorly fitted or top-dose-only effect, or another doubt; inactive means no such curve, though single readings can be large or run the other way. Unless noted, on the % scale 0 is the no-effect control and ±100 the full control effect.
SMILES,PNC inhibitor,ALDH1A1 inh,Lamin A splicing,HPGD block,12-hLO inh
Cn1c(=O)n(C)c2cc(S(=O)(=O)N3CCN(c4ccccc4)CC3)ccc21,·,7%,·,·,·
COc1ccccc1-c1noc(-c2ccccc2C(=O)Nc2cccnc2)n1,14,?,1%,-1%,1%
NCCc1nnc(SCc2c(F)cccc2Cl)o1,-103*,?,-3%,-28%,1%
CCN(CC)c1ccc(-n2c(C)cc(C=O)c2C)cc1,25,10µM*,0%,2%,-19%
CN(C)c1ccc(/C=C/C(=O)c2cccc(Br)c2)cc1,42,7.1µM*,?,-29%,-4%
CC/C(=N\NC(C)=O)c1ccc(OC(F)F)cc1,·,4%,·,·,·
O=C(c1cccs1)N1CCN(Cc2ccncc2)CC1,?,?,15%,-1%,-5%
O=C(CSc1nc2nn(-c3ccccc3)c(=O)c-2c2n1CCCCC2)NCCCc1ccccc1,·,-2%,·,·,·
O=C(COC(=O)c1ccc(F)cc1)Nc1ccc(Cl)cn1,·,1%,·,·,·
Cc1ccc(Cl)cc1N1CCN(C(=O)Cn2cnc3onc(-c4ccc(F)cc4)c3c2=O)CC1,·,·,0%[46 µM],·,·
CCc1cnc2c(c1SCC(=O)Nc1ccc(Cl)cc1)c(=O)n(C)c(=O)n2C,·,·,-16%[46 µM],·,·
Cc1cc(N2C(=O)C(O)=C(C(=O)c3ccc(C)o3)C2c2cccs2)no1 (centres undefined),17,22µM*,2%,28µM*,13%
CC(=O)C[C@H](O)[C@@H](NC(=O)OC(C)(C)C)C(C)C,·,-5%[13.5 µM],·,·,·
CCN(CC)S(=O)(=O)c1ccc(N2CCCC2)c(NS(=O)(=O)c2ccc([N+](=O)[O-])cc2)c1,-9,2µM*,-10%,·,-1%
O=C(O)COc1ccc(C(=O)Cc2ccc3c(c2)OCCCO3)c(O)c1,-14,22µM*,-9%,?,-16%
CCOc1c(C)cc2[nH]c(CCC(=O)O)nc2c1C,-119*,2%,-4%,-2%,6%
CC1(C)CCC[C@@]2(C)C1CC[C@@](C)(O)[C@@H]2CC[C@@](C)(O)C1CO1 (some centres undefined),·,?,·,-5%,·
Cc1ccc(NC(=O)CCC(=O)c2ccc(F)cc2)cc1Cl,76,8%,-2%,1%,-5%
Cc1ccc(NC2=C(Cl)C(=O)OC2NC(=O)c2ccccc2)cc1 (centres undefined),?,-10%,?,-4%,-4%
CC1CCCC(NC(=O)COC(=O)c2ccc(N(C)C)cc2)C1C (centres undefined),-7,-8%,-1%,?,8%
CC(=O)c1cc(F)ccc1OCC(=O)N1CCN(c2ccc(F)cc2)CC1,·,25µM*,·,·,·
CCOC(=O)CN1C(=O)S/C(=C/c2ccc(N3CCCCC3)o2)C1=O,?,25µM*,25%,-8%,-5%
O=C(O)CCc1nc2ccccc2[nH]1,·,13%[13.5 µM],·,-11%,1%[11.4 µM]
Cc1sc2nc(CSc3nc4ccccc4s3)[nH]c(=O)c2c1C,·,7.9µM*,-5%[9.22 µM],·,·
Fc1ccccc1N1CCN(C(c2ccncc2)c2nnnn2C2CCCC2)CC1 (centres undefined),-5,25µM*,2%,0%,-11%
SMILES,PNC inhibitor,ALDH1A1 inh,Lamin A splicing,HPGD block,12-hLO inh
Cc1c(O)ccc2c(O)c(NC(=O)c3ccc4c(c3)CCC(C)(C)O4)c(=O)oc12,·,4%,·,·,·
CCCc1ccc(C(=O)CCC(=O)O)cc1,-96*,7%,6%,-7%,3%
CCOc1ccc(OCC)c(NC(=O)CN(C)S(=O)(=O)c2ccc3[nH]c(=O)oc3c2)c1,·,·,-8%[46 µM],·,·
CC(=O)Nc1c(O)[nH]c2ccccc12,-98*,13%,-5%,-8%,3%
O=C(N/N=C/c1cc2c3c(c1O)CCCN3CCC2)c1ccccc1O,-113*,-4%,?,-30%,-15%
COc1ccc(/C=C2\COc3ccccc3C2=O)cc1OC,?,?,?,?,-3%
COc1cc(C#N)ccc1OCC(=O)Nc1cccc(S(=O)(=O)N2CCCC2)c1,·,13µM*,-16%[46 µM],·,·
COc1cccc(OCCCOc2ccc([N+](=O)[O-])cc2Cl)c1,-16,-6%,18%,18µM*,-7%
CN(C)S(=O)(=O)c1ccc(C(=O)Nc2nc(-c3cccs3)cs2)cc1,30,162%,-12%,?,-6%
O=C(CSc1nccn1Cc1ccco1)Nc1ccc(OC(F)(F)F)cc1,·,·,3%[46 µM],·,·
CC1Cn2c(COc3ccccc3)nnc2S1 (centres undefined),29,8%,2%,-10%,4%
COc1ccc(O)c(-c2[nH]ncc2C(=O)c2ccccc2C)c1,4,13µM*,?,-11%,-19%
O=C1OC(c2ccc(Cl)cc2)/C(=C(/O)c2ccccc2)C1=O (centres undefined),-10,7.9µM*,-4%,-13%,0%
O=C(CN1C(=O)S/C(=C\C=C\c2ccccc2)C1=O)Nc1ccc(C(=O)O)cc1,·,13µM*,·,·,·
c1ccc(-c2cc(-c3cc(-c4ccccn4)[nH]n3)n[nH]2)nc1,·,-2%[13.5 µM],·,-2%,-3%[11.4 µM]
O=C(NC1CCCCC1)c1cc([N+](=O)[O-])ccc1N1CCCCC1,12,13µM*,-1%,-7%,-3%
N#CC1=C(N)NC(SCC(=O)c2ccc(Br)cc2)=C(C#N)C12CCCCC2,42,13µM*,?,-17%,-16%
COc1ccccc1CN(CC(=O)NCc1ccco1)C(=O)CNS(=O)(=O)c1ccc(C)cc1,-15,22µM*,-5%,3%,-8%
Cc1cccc(C)c1NC(=O)COC(=O)c1ccc(N2CCCC2)c([N+](=O)[O-])c1,33,9%,6%,-24%,0%
